This is an account of results in PubChem BioAssay (NCATS).

Structures are written as SMILES. Inconclusive results are not listed. Where a call stands in place of a potency, no number is given. The source made the active and inactive calls. Calls follow the shape of the dose curve; as a rule, active = well fitted curve in the direction sought with a large enough effect in the main read-out, with a control signal flat (not every such curve was filed as active); inconclusive = small, poorly fitted or top-dose-only effect, or effect the other way, or a change in a side signal; inactive = no such curve, though single readings can be large or run the other way.
Potency is read from the fitted curve at half-maximal effect.

A short description of this assay: qHTS Validation Assay to Find Inhibitors of Chronic Active B-Cell Receptor Signaling (AID 485345). The note with it: ABC-DLBCL cells, chronic BCR signaling reporter, CBG luciferase; series mostly up to 46.1 µM. The source says:
NIH Molecular Libraries Probe Production Network [MLPCN]
NIH Chemical Genomics Center [NCGC]
PI Name: Dr. R. Eric Davis
Diffuse large B-cell lymphoma (DLBCL) is the most common category of non-Hodgkin lymphoma, with ~20,000 new cases per year in the United States. DLBCL should be regarded as a collection of different neoplasms. Microarray gene expression analysis has defined two principal types of DLBCL, named for their similarity to normal B cell stages or activation states: a germinal center B-cell (GCB) type, and an activated B-cell (ABC) type. In ABC-DLBCL, a constitutive high-level activity of the NF-kappaB family of transcription factors has been observed (1) and NF-kappaB target genes are more highly expressed in ABC primary tumors than in GCB tumors. Functional studies have shown a constitutive high-level activity of the IkappaB (inhibitor of kappa-B) kinase (IKK) complex. […] Further analysis of DLBCL primary tumors for NF-kappaB target gene expression imply that although CARD11 is required for constitutive IKK activity in all ABC-DLBCL lines, mutations in CARD11 may be the root cause of IKK activation only in lines or tumors with such mutations. In other words, CARD11 mutations may explain NF-kappaB activation in only 10% of ABC-DLBCL cases. […] This process has been termed 'chronic active BCR signaling' (CABS).
The goal of this screen is to find small-molecule inhibitors of the CABS pathway found in ABC-DLBCL lines using a cell-based assay that measures IkappaBalpa stability, which has already been extensively validated in the OCI-Ly3 line (PubChem AID:445; REF: 4).
A cell-sensor assay for I-kappa-B-alpha stabilization has been developed. The assay uses green (CBG68) and red (CBR) emitting beetle luciferases [Chroma-GloTM developed by Promega Corp.] where the green luciferase is fused to IkappaBalpha and the red luciferase is present in its native state. Both luciferase genes are stably present in the TMD8 human ABC DLBCL cell line, but their expression is under the control of tetracycline-inducible promoters. Following the addition of doxycycline to induce expression of the luciferases, the green luminescence in control cultures rises only slowly because the CBG fusion partner IkappaBalpha is targeted by IKK activity for rapid degradation. In contrast, green luminescence rises rapidly in the presence of proteasome inhibitors or IKK inhibitors. The rise in red luminescence of CBR is not affected by proteasome or IKK inhibitors, and serves as normalization for cell number and nonspecific effects. Compounds were screened as a concentration-titration series that ranged from 46 uM to 3 nM.
NCGC Assay Protocol Summary:
Cells were seeded in 1536-well plates at 5000 cells/4uL in IMDM medium containing 0.5% FBS, w/o phenol red, 1% penicillin/streptomycin. Then, 23 nL of compounds or DMSO were delivered to each well using a pin tool. One uL 20ng/ml doxycycline was then dispensed into white solid 1536-well plates and the plates were incubated at 37C/5% C02 in a cell incubator for 4 hrs. Then 4 uL luminescent substrate mix (in-house prepared: 150 mM Tris-Cl, pH 7.6, 3 mM MgCl2, 1% Triton X-100, 5 mM DTT, 0.2 mM CoA, 0.15 mM ATP, 5 mM D-luciferin, final concentrations) was added to each well. The plate was incubated at r.t. for 10-15 min. The plates were measured on a ViewLux plate reader for green luminescence (540/20 nm filter) and red luminescence (618/8 nm filter). The green and red luminescent signals were corrected for red and green luminescence filter overlap using previously determined filter calibration constants (determined using the procedure outlined in the Promega Technical Manual; REF 4). The %Activity was determined from the ratio of corrected green/red luminescent values. MG132 were used as control. Green luminescent and ratio %Activity was determined by normalizing to the difference in signal between basal cells (0% Activity) and cells incubated with 10 uM of the proteasome inhibitor MG-132 (100% Activity). […]
As to `C[C@@H](N)C1CCC(C(=O)Nc2ccncc2)CC1` (some centres not stated), the Potency entry is “inactive”. `CC1(C)NC(=O)N(c2ccc([N+](=O)[O-])c(C(F)(F)F)c2)C1=O`: the Potency entry is “inactive”. The same measure for `OC(CN1CCN(c2cccc(Cl)c2)CC1)C(c1ccccc1)c1ccccc1` (configuration not stated): “inactive”.

Turning to `CNC[C@H](O)c1ccc(O)c(O)c1`, the Potency entry was “inactive”. `Oc1ccc2ccccc2c1SSc1c(O)ccc2ccccc12`: the Potency result was “inactive”.

With `CN(C)CCCC1(c2ccc(F)cc2)OCc2cc(C#N)ccc21` (configuration not stated), the Potency result is “inactive”.

With `O=c1c(O)c(-c2cc(O)c(O)c(O)c2)oc2cc(O)cc(O)c12`, the Potency entry was “inactive”.

`O=c1cc(N2CCOCC2)oc2c(-c3ccccc3)cccc12`: the Potency is 2590 nM (active). As for `O=C1NC(=O)C(c2ccccc2[N+](=O)[O-])=C1Nc1ccc(O)c(Cl)c1`, the Potency entry was “inactive”. `COc1ccccc1N1CCN(CCN(C(=O)C2CCCCC2)c2ccccn2)CC1`: the Potency result was “inactive”. As to `O=C(c1ccccc1)c1ccc2n1CCC2C(=O)O` (configuration not stated), the Potency entry is “inactive”. Take `O=C1c2c(O)cc(O)cc2OC(c2ccc(O)c(O)c2)C1O` (configuration not stated): the Potency entry was “inactive”. As for `NCCCCNCCCN`, the entry is “inactive”; as for `COc1ccc2cc([C@H](C)C(=O)O)ccc2c1`, “inactive”; as for `Cc1cccc(C#Cc2ccccc2)n1`, “inactive”. Turning to `Cc1c(OCC(F)(F)F)ccnc1CS(=O)c1nc2ccccc2[nH]1` (configuration not stated), the Potency entry was “inactive”. In the case of `CC(=O)O[C@H]1C(=O)[C@@]2(C)C([C@H](OC(=O)c3ccccc3)[C@]3(O)C[C@H](OC(=O)[C@H](O)[C@@H](NC(=O)c4ccccc4)c4ccccc4)C(C)=C1C3(C)C)[C@]1(OC(C)=O)CO[C@@H]1C[C@@H]2O` (some centres not stated), the Potency result is “inactive”.

With `NNc1nncc2ccccc12`, the Potency result was “inactive”. In the case of `Nc1ccn([C@@H]2O[C@H](CO)[C@@H](O)C2O)c(=O)n1` (some centres not stated), the Potency entry is “inactive”. Take `O=C(CCc1ccc(O)cc1)c1c(O)cc(O)cc1O`: the Potency entry is “inactive”. Take `O=c1c(O)c(-c2ccc(O)cc2O)oc2cc(O)cc(O)c12`: the Potency entry is “inactive”.

Turning to `O=c1ccc2ccc(O)c(O)c2o1`, the Potency result is “inactive”.
